The results in this text go back to PubChem BioAssay.

Activity calls are given as the source filed them. Unless noted, no rule for the calls is given here.

Experiment [1] can be described thus: HepG2 liver cancer cell viability effects, profiling panel, resazurin fluorescence, 24 h, PK04 Diversity Set (AID 1172). The following applies: higher = more signal. A general note: Alamar Blue is a resazurin reagent that responds to reducing activity.
A short description of experiment [2]: basal S. cerevisiae growth modulation, no modifier, primary screen, OD600, strain BY4716, 24 h, basal condition (AID 1173). Particulars: OD600, 24 h, higher = more signal, called active from +8 up or from −8 down.
The nature of experiment [3]: MM1S myeloma cell viability, profiling panel, resazurin fluorescence, basal, 24 h, PK04 Diversity Set (AID 1174).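 Also: MM1S multiple myeloma cell line.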 The following applies: higher = more signal, called active from +8 up or from −8 down.
In experiment [4] the target is Dihydroorotate dehydrogenase (quinone), mitochondrial (Plasmodium falciparum (isolate 3D7)) (UniProt Q08210). Nature of the experiment: PfDHODH enzyme inhibitors, primary screen, biochemical, C-terminal His tag, absorbance 600 nm (AID 1175).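 Also: recombinant parasite enzyme with a five histidine tag at its C terminus.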 Particulars: DCIP absorbance 600 nm, higher = more signal, called active from +8 up or from −8 down.
Experiment [5] in a line: P. aeruginosa biofilm formation inhibitors, primary screen, strain PAO1, LB-PBS medium, absorbance 600 nm (AID 1176). The following applies: P. aeruginosa PAO1 growth/biofilm, A600, 12 h; higher = more signal.
Experiment [6] is described as follows: S. cerevisiae RM11-1a growth modifiers, primary screen, strain RM11-1a, OD600, basal, 24 h (AID 1177).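 Also: cultures grown under basal conditions with no added stressor.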 Particulars: OD600, 24 h, higher = more signal, called active from +8 up or from −8 down.
Experiment [7] in a line: E. coli acrAB mutant growth effects, primary screen, E. coli filamentation inducers, strain DRC39, OD650, 24 h (AID 1178).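 Also: growth measured as culture turbidity by optical density at 650 nm.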 The following applies: higher = more signal, called active from +8 up or from −8 down.
The nature of experiment [8]: E. coli acrAB mutant growth effects, primary screen, E. coli filamentation inducers, strain DRC39, OD650, 48 h (AID 1179).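 Also: screen aims at cell division blockers that make cells filament.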 Particulars: E. coli DRC39 delta-acrAB growth, higher = more signal, called active from +8 up or from −8 down.
Experiment [9] is described as follows: RPMI8226 myeloma cell viability, profiling panel, resazurin fluorescence, basal, 24 h, PK04 Diversity Set (AID 1180).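 Also: RPMI8826 multiple myeloma cell line at 5000 cells per well.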 The following applies: higher = more signal.
For experiment [10], the target named is E3 ubiquitin-protein ligase XIAP (Homo sapiens) (UniProt P98170). Description: XIAP binders, primary screen, biophysical, small-molecule microarray, fluorescence 635 nm (AID 1181).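 Also: score merges 667 nm emission and signal to noise over triplicate slides.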 The following applies: small-molecule microarray binding, higher = more signal.
Experiment [11] concerns XIP peptide (Xip251-270) binding. Description: small-molecule binders of XIP peptide, primary screen, biochemical, small-molecule microarray, fluorescence 635/667 nm, 0.1 µg/mL protein (AID 1182). The following applies: fluorescent protein binding, 635 nm, higher = more signal, called active from +8 up or from −8 down.
The test system of a further experiment is XIP peptide (Xip251-270). Description: small-molecule binders of XIP peptide, primary screen, biochemical, small-molecule microarray, fluorescence 635/667 nm, 0.5 µg/mL protein (AID 1183). Particulars: small-molecule microarray binding, fluorescence 635 nm; higher = more signal.
The nature of experiment [12]: Plasmodium falciparum growth inhibition, primary screen, strain 3D7, DAPI fluorescence, 100 nL (AID 1184).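 Also: parasites grown inside human red blood cells in medium with human serum.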 The following applies: P. falciparum 3D7 growth, 3 d, higher = more signal.
Experiment [13] addresses Homeobox protein Hox-A13 (Mus musculus) (UniProt Q62424). Nature of the experiment: inhibitors of HoxA13-DNA binding, primary screen, biochemical, fluorescence polarization, labeled oligonucleotide (AID 1185). The following applies: 15 min, higher = more signal, called active from +8 up or from −8 down. (Polarisation of emitted light reports the rotation of a fluorescent probe.)

Experiment [14] is described as follows: inhibitors of hydroxyurea-induced Chk1 phosphorylation, primary screen, imaging, HeLa, phospho-Chk1 antibody, percent positive cells (AID 1186). The following applies: hydroxyurea-induced phospho-Chk1 immunofluorescence imaging, higher = more signal.
A short description of experiment [15]: inhibitors of hydroxyurea-induced Chk1 phosphorylation, primary screen, imaging, HeLa, phospho-Chk1 nuclear intensity (AID 1187). The following applies: hydroxyurea-induced phospho-Chk1 immunofluorescence imaging, higher = more signal.

Sequence of E3 ubiquitin-protein ligase XIAP (Homo sapiens) (P98170 whole entry, looked up): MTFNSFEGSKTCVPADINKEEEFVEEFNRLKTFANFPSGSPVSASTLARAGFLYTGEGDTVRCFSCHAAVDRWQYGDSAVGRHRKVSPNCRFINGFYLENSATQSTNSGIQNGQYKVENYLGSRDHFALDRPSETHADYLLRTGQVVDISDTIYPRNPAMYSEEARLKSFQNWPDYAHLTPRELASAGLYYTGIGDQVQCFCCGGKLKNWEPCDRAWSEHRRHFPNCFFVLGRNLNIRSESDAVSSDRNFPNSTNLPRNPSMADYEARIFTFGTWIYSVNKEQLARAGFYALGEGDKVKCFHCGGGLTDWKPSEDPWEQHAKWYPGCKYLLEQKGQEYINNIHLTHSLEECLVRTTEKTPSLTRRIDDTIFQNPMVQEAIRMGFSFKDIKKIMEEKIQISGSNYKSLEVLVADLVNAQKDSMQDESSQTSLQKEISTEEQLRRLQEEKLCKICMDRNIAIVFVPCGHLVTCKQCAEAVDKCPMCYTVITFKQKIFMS
Sequence of Homeobox protein Hox-A13 (Mus musculus) (Q62424 whole entry, looked up): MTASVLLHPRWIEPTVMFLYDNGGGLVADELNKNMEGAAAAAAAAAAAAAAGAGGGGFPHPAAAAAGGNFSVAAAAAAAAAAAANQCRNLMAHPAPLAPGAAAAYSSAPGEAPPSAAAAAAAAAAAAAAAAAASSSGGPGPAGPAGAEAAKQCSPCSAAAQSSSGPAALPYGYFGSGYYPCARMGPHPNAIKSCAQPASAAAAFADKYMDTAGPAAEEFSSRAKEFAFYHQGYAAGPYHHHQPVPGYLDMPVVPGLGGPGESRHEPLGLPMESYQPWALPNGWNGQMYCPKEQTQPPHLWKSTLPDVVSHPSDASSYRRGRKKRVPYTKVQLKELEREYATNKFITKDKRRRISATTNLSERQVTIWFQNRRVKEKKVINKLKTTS
Sequence of Dihydroorotate dehydrogenase (quinone), mitochondrial (Plasmodium falciparum (isolate 3D7)) (Q08210 whole entry, looked up): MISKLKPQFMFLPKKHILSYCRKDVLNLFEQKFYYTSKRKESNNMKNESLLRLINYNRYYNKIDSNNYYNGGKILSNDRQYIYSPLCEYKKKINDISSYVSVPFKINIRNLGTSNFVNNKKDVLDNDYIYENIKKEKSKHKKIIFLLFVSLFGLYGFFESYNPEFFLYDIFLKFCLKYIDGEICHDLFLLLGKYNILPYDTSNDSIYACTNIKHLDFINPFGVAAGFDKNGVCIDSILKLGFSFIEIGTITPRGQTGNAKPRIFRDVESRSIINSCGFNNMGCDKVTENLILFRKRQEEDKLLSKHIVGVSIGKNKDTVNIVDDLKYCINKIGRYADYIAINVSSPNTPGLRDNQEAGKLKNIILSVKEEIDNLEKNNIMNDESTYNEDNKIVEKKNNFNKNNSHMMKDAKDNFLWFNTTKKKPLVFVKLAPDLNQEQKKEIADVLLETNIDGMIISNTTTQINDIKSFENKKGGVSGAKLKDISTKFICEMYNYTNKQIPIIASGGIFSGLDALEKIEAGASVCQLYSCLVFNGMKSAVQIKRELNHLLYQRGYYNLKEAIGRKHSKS

With `CO[C@H]1O[C@H](CO)[C@@H](OC(=O)Nc2ccccc2)[C@H](OC(=O)Nc2ccccc2)[C@H]1OC(=O)Nc1ccccc1`, the z-score in experiment [1] was -1.08; in experiment [2], 0.0367 (inactive); in experiment [3], -2.78 (inactive); in experiment [5], -0.317 (inactive); in [6], 1.84 (inactive); in experiment [7] it was 1.48 (inactive). Further, the z-score in experiment [8] is 0.536 (inactive); in experiment [9] it was -1.95; in experiment [12], -2.51; in [13], -6.21 (inactive); in experiment [14], -0.0874 (inactive); in experiment [15], 0.511 (inactive). Moreover, the composite z-score in [4] is 1.02 (inactive); in [10], -0.0125; in [11], 0.142 (inactive); with XIP peptide (Xip251-270) it was 0.69.

Consider `COc1ccc(C(O)C2C=CC3C(=O)N(c4ccccc4)C(=O)C3N2Nc2ccc([N+](=O)[O-])cc2)c2ccccc12` (centres undefined), for which the z-score in experiment [1] was 0.248; in experiment [2], 0.0244 (inactive); in experiment [3] it was -0.121 (inactive); in experiment [5] it was 2.53 (inactive); in experiment [6], 0.0842 (inactive); in experiment [7] it was -0.901 (inactive). For the same compound, the z-score in [8] was -0.219 (inactive); in experiment [9], -0.322; in experiment [12], -1.32; in experiment [13], -0.935 (inactive); in [14], 0.219 (inactive); in experiment [15], -0.404 (inactive). The composite z-score in experiment [4] was 0.767 (inactive); in experiment [10], 0.312; in experiment [11], 0.314 (inactive); in the experiment with XIP peptide (Xip251-270) it was 0.685.

For the compound `O=C(NCC(O)CO)C1N=C(c2ccc(OCCCO)cc2)N(c2ccccc2)O1` (centres undefined), the z-score in [1] is -0.664; in experiment [2], -0.732 (inactive); in experiment [3], -0.783 (inactive); in [5], -1.41 (inactive); in experiment [6], -0.406 (inactive); in experiment [7] it was 0.015 (inactive). The z-score in experiment [8] is -0.003 (inactive); in experiment [9], -1; in experiment [12], -0.284; in [13], -2.55 (inactive); in experiment [14] it was -0.195 (inactive); in [15], -0.257 (inactive). Besides, the composite z-score is -0.568 (inactive) in experiment [4], -0.142 in [10], 0.654 (inactive) in experiment [11] and 0.801 in the experiment with XIP peptide (Xip251-270).

Regarding `CCCCC(O)C1C=CC2C(=O)N(c3ccccc3)C(=O)C2N1Nc1ccc(C#N)cc1` (centres undefined), the z-score is -0.438 in experiment [1]; -1.03 (inactive) in experiment [2]; 0.0125 (inactive) in [3]; 0.999 (inactive) in experiment [5]; 0.63 (inactive) in experiment [6]; 0.172 (inactive) in [7]. Also, the z-score in experiment [8] is -0.465 (inactive); in [9], 0.628; in experiment [12] it was 0.832; in [13], -3.62 (inactive); in experiment [14], 0.194 (inactive); in experiment [15] it was 0.404 (inactive). Also, the composite z-score in experiment [4] was 0.318 (inactive); in experiment [10], 0.169; in experiment [11], 1 (inactive); in the experiment with XIP peptide (Xip251-270), 0.109.

As for `CC(C)C[C@H]1NC(=O)C([C@@H](C)OCc2ccccc2)NC(=O)[C@@]23C(=O)N[C@@H](Cc4ccccc4)C2[C@H](C)[C@@]2(C)O[C@H]2C3/C=C/C/C=C\CNC1=O` (some centres undefined), the z-score was -0.662 in experiment [1]; -0.0256 (inactive) in experiment [2]; -0.521 (inactive) in experiment [3]; 0.294 (inactive) in experiment [5]; -0.3 (inactive) in experiment [6]; 0.12 (inactive) in [7]. Also, the z-score is -0.0809 (inactive) in experiment [8]; -0.0732 in [9]; -2.23 in [12]; -6.86 (inactive) in experiment [13]; -0.762 (inactive) in experiment [14]; -0.732 (inactive) in [15]. In addition, the composite z-score was -0.116 (inactive) in [4], 0.172 in experiment [10], 0.304 (inactive) in experiment [11] and 0.22 in the experiment on XIP peptide (Xip251-270).

`COc1ccc([Si](C)(C)[C@@H]2[C@@H](CC(=O)N3Cc4ccccc4C[C@H]3CO)O[C@]3(C(=O)N(Cc4ccc(N5CCOC5=O)cc4)c4ccccc43)[C@H]2C)cc1`: the z-score in experiment [1] was -0.231; in experiment [2], -0.678 (inactive); in experiment [3], -1.49 (inactive); in experiment [5], 1.18 (inactive); in [6] it was 0.455 (inactive); in experiment [7], 0.868 (inactive). The z-score in experiment [8] was 0.465 (inactive); in experiment [9], -0.504; in experiment [12], -1.82; in [13], -1.43 (inactive); in experiment [14], -0.262 (inactive); in experiment [15], -0.106 (inactive). The composite z-score was -0.836 (inactive) in [4], 0.0049 in [10], 2.28 (inactive) in [11] and 0.83 in the experiment on XIP peptide (Xip251-270).

For the compound `O=C(NC1CC1)[C@@H]1c2ccccc2C(=O)N(Cc2cc(C(F)(F)F)cc(C(F)(F)F)c2)[C@H]1c1ccc(CO)cc1`, the z-score in [1] was -0.0465; in experiment [2], -0.313 (inactive); in experiment [3] it was -0.498 (inactive); in experiment [5] it was 1.12 (inactive); in experiment [6], -0.44 (inactive); in [7], 0.655 (inactive). In addition, the z-score in experiment [8] is -0.261 (inactive); in experiment [9] it was 0.51; in experiment [12], -1.54; in [13] it was -2.66 (inactive); in experiment [14] it was -0.129 (inactive); in [15] it was -0.394 (inactive). For the same compound, the composite z-score in [4] was -0.331 (inactive); in experiment [10], -0.0448; in [11], 0.684 (inactive); in the experiment with XIP peptide (Xip251-270) it was 0.62.

For `COCCOC(=O)N1C(=O)[C@@]2(c3ccccc31)[C@H](C(=O)N1CCN(c3ncccn3)CC1)[C@H]1C(=O)O[C@H](c3ccccc3)[C@H](c3ccccc3)N1[C@@H]2c1ccccc1OCCO`, the z-score was -0.482 in experiment [1]; 1.76 (inactive) in experiment [2]; -0.684 (inactive) in experiment [3]; 3.3 (inactive) in experiment [5]; 2.04 (inactive) in experiment [6]; 0.858 (inactive) in experiment [7]. The z-score in experiment [8] was 0.611 (inactive); in experiment [9], 1.69; in [12], -1.99; in experiment [13], -1.77 (inactive); in experiment [14], -0.356 (inactive); in experiment [15], -0.484 (inactive). The composite z-score is -1.35 (inactive) in experiment [4], -0.0095 in experiment [10], 0.044 (inactive) in experiment [11] and 0.597 in the experiment on XIP peptide (Xip251-270).

For the compound `O=C1C[C@]2(c3ccc([N+](=O)[O-])cc3)C(=O)N(C3CC3)c3cc(CO)ccc3[C@H]2N1C1CCCCC1`, the z-score in [1] is 0.277; in experiment [2], 0.462 (inactive); in experiment [3], -0.0174 (inactive); in experiment [5], 0.475 (inactive); in [6], 0.3 (inactive); in experiment [7] it was 0.0977 (inactive). Besides, the z-score in experiment [8] is 0.284 (inactive); in experiment [9], -0.34; in experiment [12], 1.47; in experiment [13], -1.16 (inactive); in experiment [14] it was -0.214 (inactive); in experiment [15], -0.771 (inactive). Besides, the composite z-score was -3.75 (inactive) in experiment [4], -0.0286 in [10], -0.217 (inactive) in experiment [11] and 0.205 in the experiment with XIP peptide (Xip251-270).
